According to ChEMBL document CHEMBL3988442, “University of Dundee, Small-Polar-MMV Screening Library” (2021):
The campaign covered roughly 48,000 compounds. About 13,000 (27%) showed an effect of 50% or more. The list shows a part of the results.

These compounds were tested on Wolbachia pipientis (assay: Anti-Wolbachia Cell-Based Screen). Conditions: 5 µM.
Format: functional
Set-up: scale not given: in the data most compounds retested in dose-response had high values

Compound	Percent Effect [%]
Cc1nn(C)c(Cl)c1C1CCCN1Cc1cn2ccsc2n1 (configuration not stated)	41.71
Cc1nc(-c2ccccc2)n(CC(=O)NCC(C)C)n1	-0.5584
Cc1cnc(NCc2ccc(S(=O)(=O)N(C)C(C)C)cc2)nc1C	-3.312
COc1c(F)cc(-c2cccc3c2OC(CN)C3)cc1F (configuration not stated)	6.268
CN(C)C(=O)N1CCc2c(CNc3ncccn3)cncc2C1	-13.49
Cc1cc(N(C)C)nc(C2(C)CCCNC2)n1 (configuration not stated)	102.5
CCn1cnnc1CNC(=O)NCC(O)c1ccc(OC)cc1 (configuration not stated)	3.56
Cc1cc(N2CCC(O)(CN(C)C(=O)CCCN)C2)c2cnccc2n1 (configuration not stated)	106
CCN(C)Cc1n[nH]c(=O)n1-c1ccc(C)c(C)c1	100.3
CC1CCN(C(=O)[C@@H]2C[C@H]3OCC[C@H]3N(Cc3ccoc3)C2)CC1.O=C(O)C(F)(F)F	-6.203
COc1ccccc1C(N)CC(C)C (configuration not stated)	-3.152
NC(=O)C1CN(c2ccc3c(Cl)ccnc3c2F)CCO1 (configuration not stated)	-12.11
CC(O)CN1CCC(CNCc2ccccc2Br)CC1 (configuration not stated)	-8.503
COc1ccc(F)c(CN2CCC(c3cc(O)nc(C)n3)C2)c1.O=C(O)CC(O)(CC(=O)O)C(=O)O (configuration not stated)	-11.82
O=C(CC1CC1)N1Cc2nccn2CC(CN2CCCC2)C1 (configuration not stated)	-4.92
N#Cc1ccc(OCC(O)CN2CCC(Cn3cccn3)CC2)cc1 (configuration not stated)	137.4
c1cnn([C@@H]2CN(Cc3nccs3)[C@@H]3CCCO[C@@H]32)c1	-0.08077
CC(C)(C)c1nnc2n1C(C(=O)N1CCCC1)CC2 (configuration not stated)	107.6
CCNC(=O)NC1CN(Cc2ccccc2N(C)C)C[C@@H]1OC (some centres not stated)	0.7877
CC(C)(CNC(=O)Nc1nccs1)N1CCOCC1	-4.16
CC(C)c1ccc(CC2(C)Cc3cc(CC(=O)O)ccc3O2)cc1 (configuration not stated)	103.5
CSc1ncccc1C(=O)N1CCC2(CC1)OCCCC2O (configuration not stated)	-4.189

Compound	Percent Effect [%]
CN(C)C(CNC(=O)OCC(F)(F)F)c1ccsc1 (configuration not stated)	23.12
Cc1ccc(C)c(OCCNC(=O)[C@@H]2CCCCN2)c1	-1.478
COCc1cncc2c1CCN(C(=O)c1ccoc1C)C2	-16.93
CC1(C)Cc2cc(-c3cncn3CCNC3CCS(=O)(=O)C3)ccc2O1.Cl (configuration not stated)	102.8
CCc1nc(C)cc(N2CCN(C(=O)[C@@H]3C[C@@H]4C=C[C@H]3C4)CC2)n1	84.46
O=C(O)c1cc(-c2ccoc2)cc(S(=O)(=O)NC2CC2)c1	13.87
CCC(CNC(=O)Nc1cnn(CC)c1)N1CCc2ccccc2C1 (configuration not stated)	115.3
CCC(C)(NCC(=O)NC(=O)NC)c1nccs1 (configuration not stated)	3.438
CCS(=O)(=O)N1CCC(Nc2ccc(C#N)cc2F)CC1	19.57
O=C1C(Nc2ncccn2)CCN1c1ccccc1OC(F)F (configuration not stated)	-3.338
CC(=O)N1CCCC1c1ccc(-c2c(C)noc2C)cn1 (configuration not stated)	-2.111
Cc1nc(CN2CCCn3nc(CNC(=O)C4CCC4)cc3C2)co1	-9.719
Cc1ccc(O)c(C(=O)N2CCC(CN3CCCCCC3)CC2)c1	5.424
CCN(CC)CCn1cnc(-c2ccccc2)c1-c1cnn(CC)c1	8.592
Cc1cnn(C2CCCN(C(=O)c3cc(-c4ccccc4C)n[nH]3)C2)c1 (configuration not stated)	-3.414
Cc1nc(CN(C)Cc2cnc(N3CCOCC3)s2)no1	89.45
CN(CCc1ccncc1)C(=O)C1CSCN1C(=O)CC(C)(C)C (configuration not stated)	109.1
CCOc1c(Cl)cccc1NS(=O)(=O)c1cc(C)c(C(=O)O)s1	-12.6
COC(=O)c1ccc(NC(=O)CN2CCCCC2C2OCCO2)cc1 (configuration not stated)	-2.306
CCCc1cc(NCc2ccc(CO)cc2)n2nccc2n1	-5.904
O=C(Nc1cc(-n2cccc2)ccc1F)N1CCCC1	-21.77
CNS(=O)(=O)Cc1ccc(CNC(=O)Nc2cccnc2)cc1	-4.432

Compound	Percent Effect [%]
Cc1nc(CCC(=O)N2Cc3cnc(-c4ccccc4)nc3C2)n[nH]1	-6.082
O=c1oc(-c2ccc(F)cc2)nn1CN1CCSCC1	92.99
CSC(C)(C)CNC(=O)NCCC1CCN(C)CC1	0.9558
CN1CCCC(N(C)C(=O)c2ccc(NC(=O)c3ccc[nH]3)cc2)C1 (configuration not stated)	-8.212
COc1ccc(-n2cnc(Cl)c2CO)cc1	99.78
Cc1noc(C(C)N2CCC(c3nc4ccccc4[nH]3)CC2)n1 (configuration not stated)	-1.749
O=C(NCCC1CCCO1)c1ccccc1N1CCOCC1 (configuration not stated)	-10.37
COCCNc1c(-c2ccc(C)cc2)c(=O)c1=O	115.7
COc1c(CNCc2ccc(N3CCOCC3)cc2)c(C)nn1C	-35.64
CCOC(=O)C1CCCCN1Cc1c[nH]nc1-c1ccc(F)cc1F (configuration not stated)	-25.87
CS(=O)(=O)N[C@H]1COC[C@@H]2CN(Cc3ccco3)C[C@@H]21	102.8
N#Cc1cccnc1NC1CCN(c2ccccc2OC(F)F)C1=O (configuration not stated)	-11.66
CC(CNC(=O)c1nc(N2CCOCC2)ncc1Cl)c1ccccc1 (configuration not stated)	-18.26
O=C(c1cnc(-c2ccco2)s1)N1CCCCC1Cn1cccn1 (configuration not stated)	80.46
CCC(C)(C)NC(=O)CN(Cc1cccc(O)c1)C1CCC(O)CC1 (configuration not stated)	-0.7077
CN1C(=O)c2ccc(NC(=O)CSc3ccc4c(c3)CCC4)cc2C1=O	8.962
CN(Cc1nc2ccccc2[nH]1)C(=O)CN(C)c1ccc(Cl)cn1	9.224
CCCNC(=O)CCNC1CSCCc2ccccc21 (configuration not stated)	-10.65
CCN(CC)C(=O)CN(C)CCn1nc2ccccn2c1=O	106.3
CN(C)CC1CN(Cc2coc(-c3ccccc3Cl)n2)CCO1 (configuration not stated)	-0.3444
CC(C)(C)c1cc(=O)[nH]c(-c2ccccc2CN2CCCCCC2)n1	107.3
CCC(=O)N1CCc2[nH]cnc2C12CCN(C1CCOCC1)CC2	-8.971

Compound	Percent Effect [%]
COc1cc(CNC(=O)C2CC(=O)N(C(C)C)C2)ccn1 (configuration not stated)	-0.8085
CCC(C)Oc1ccc(CNCCNS(C)(=O)=O)cc1Cl (configuration not stated)	97.61
CCCn1nnnc1CN(c1ccc(N2CCOCC2)cc1)C(C)C	-9.048
O=C(c1ccc(=O)[nH]c1)N1C[C@@H]2CC[C@H](C1)N(Cc1ccccc1)C2	87.59
Cc1nc(CN(C)C(=O)c2cc(C)sc2NC(=O)C(C)(C)C)no1	-2.602
CC(=O)Nc1ncc(S(=O)(=O)N2CCN(C3CCCCC3)CC2)s1	-4.636
Cc1ccc(-n2ncc(C(=O)NC3CCCCC3)c2N)cc1	3.957
O=C1CCC(=O)N1c1nn(Cc2c(F)cccc2Cl)cc1Cl	84.15
O=C(CSc1ccc2c(c1)OCCO2)NS(=O)(=O)c1ccccc1	-10.89
CCC1CCCCN1C(=O)Cn1nc(-c2cc(C)oc2C)cc(N)c1=O (configuration not stated)	172.7
O=C(c1cc(-c2ccco2)nc2c(Cl)cccc12)N1CC[C@H]2CNC[C@H]21	-4.812
Cc1[nH]ncc1CCCNC(=O)N1CCN2CCCCC2C1 (configuration not stated)	-2.363
CCN(C)c1ccc(CNS(=O)(=O)CC2CCCO2)cc1F (configuration not stated)	-7.103
CCn1cnnc1CNC(=O)N1CCN(c2ccccc2Cl)CC1	101.2
CN(C)C1CCN(C(=O)NCc2ccccc2Cn2cncn2)CC1	-21.25
Cc1nccn1CCCn1cncc1-c1ccc2c(c1)CCCN2C.Cl	98.66
Cc1ccccc1CSc1nc(N)cc(N2CC[C@@H](O)C2)n1	2.755
O=C(c1nc(-c2ccc3cc[nH]c3c2)no1)N1CCCC1	5.655
COc1cccc(NC(=O)NCC(Cc2cnn(C)c2)C(N)=O)c1 (configuration not stated)	2.392
O=C(NC1CC1)N1CCc2ccc(=O)n(Cc3ccncc3)c2CC1	23.4
CCn1cnnc1CNC(=O)N1CCN(c2cccc(OC)c2)CC1	2.392
OCC1(Cc2ccc(F)cc2F)CCCN(Cc2ccncc2)C1 (configuration not stated)	-2.33

Compound	Percent Effect [%]
Cc1cnn(CC2CN(CCc3ccncc3)CCO2)c1 (configuration not stated)	-9.167
CC(NC(=O)N1CCN(c2ccc(Cl)cc2)CC1)C(=O)N1CCSCC1 (configuration not stated)	-1.833
CSCCNC(=O)c1cc(Br)cn1C(C)C	-6.324
CCOCC(=O)N1CCC2(CC1)COCCN2CCOC.O=C(O)C(F)(F)F	1.249
CN(C(=O)CNCCn1cccn1)C1(C#N)CCCCC1	-7.323
Cc1ccc(S(=O)(=O)Nc2ccc(=O)n(C)c2)cc1	-12.63
O=C(c1coc(COc2cccc3cnccc23)n1)N1CCSCC1	-33.47
O=C(O)c1cc(S(=O)(=O)Nc2cnn(C3CCOCC3)c2)ccc1F	126.6
O=C(Cc1csc(-c2ccccc2Cl)n1)NCc1cccc(C(=O)O)c1	96.86
CCOC(=O)CC1CCCCN1C(=O)c1cc(C)oc1C (configuration not stated)	1.644
O=C(NC1CC(=O)N(C2CC2)C1)c1cccs1 (configuration not stated)	3.357
COc1cc(CCC(=O)N2CCC(c3cc4ncccc4[nH]3)CC2)on1	86.08
CN(Cc1cccnc1)c1nccc(N2CCN[C@H]3CS(=O)(=O)C[C@H]32)n1	-2.359
O=C(NC[C@H]1OC[C@@H](NCc2ccc(F)cc2)[C@@H]1O)N1CCOCC1	-11.78
CCc1nc(C2CCCN(C(=O)c3ccncc3)C2)no1 (configuration not stated)	123.6
CN(C)C(=O)N1CC[C@@H](O)[C@@H]1Cc1cnn(C)c1	3.844
CC(NC(=O)c1ccc(=O)n(C)c1)c1ccc(OCC2CC2)c(F)c1 (configuration not stated)	7.042
CCn1c(C2CCCN(C(=O)c3ccc[nH]3)C2)nn(CCN(C)C)c1=O (configuration not stated)	-8.209
COCCN(Cc1ccccc1Cl)c1nc(CCN)nc2ccccc12	116.2
